# Laboratory results published in ChEMBL document CHEMBL1201862, “PubChem BioAssay data set” (2004).
# Hit rate of the full screen: of about 400,000 compounds, about 2,100 (0.53%) were called active. Roughly 14% stayed inconclusive and do not appear here. The rule behind the calls is not given here. For the sample, actives were picked, then their nearest neighbours and some compounds at random.
# Target: Ataxin-2 (Homo sapiens) (UniProt Q99700)
# Experiment: qHTS for Inhibitors of ATXN expression.
# Format: functional
# Sequence of Ataxin-2 (Homo sapiens) (Q99700 whole entry): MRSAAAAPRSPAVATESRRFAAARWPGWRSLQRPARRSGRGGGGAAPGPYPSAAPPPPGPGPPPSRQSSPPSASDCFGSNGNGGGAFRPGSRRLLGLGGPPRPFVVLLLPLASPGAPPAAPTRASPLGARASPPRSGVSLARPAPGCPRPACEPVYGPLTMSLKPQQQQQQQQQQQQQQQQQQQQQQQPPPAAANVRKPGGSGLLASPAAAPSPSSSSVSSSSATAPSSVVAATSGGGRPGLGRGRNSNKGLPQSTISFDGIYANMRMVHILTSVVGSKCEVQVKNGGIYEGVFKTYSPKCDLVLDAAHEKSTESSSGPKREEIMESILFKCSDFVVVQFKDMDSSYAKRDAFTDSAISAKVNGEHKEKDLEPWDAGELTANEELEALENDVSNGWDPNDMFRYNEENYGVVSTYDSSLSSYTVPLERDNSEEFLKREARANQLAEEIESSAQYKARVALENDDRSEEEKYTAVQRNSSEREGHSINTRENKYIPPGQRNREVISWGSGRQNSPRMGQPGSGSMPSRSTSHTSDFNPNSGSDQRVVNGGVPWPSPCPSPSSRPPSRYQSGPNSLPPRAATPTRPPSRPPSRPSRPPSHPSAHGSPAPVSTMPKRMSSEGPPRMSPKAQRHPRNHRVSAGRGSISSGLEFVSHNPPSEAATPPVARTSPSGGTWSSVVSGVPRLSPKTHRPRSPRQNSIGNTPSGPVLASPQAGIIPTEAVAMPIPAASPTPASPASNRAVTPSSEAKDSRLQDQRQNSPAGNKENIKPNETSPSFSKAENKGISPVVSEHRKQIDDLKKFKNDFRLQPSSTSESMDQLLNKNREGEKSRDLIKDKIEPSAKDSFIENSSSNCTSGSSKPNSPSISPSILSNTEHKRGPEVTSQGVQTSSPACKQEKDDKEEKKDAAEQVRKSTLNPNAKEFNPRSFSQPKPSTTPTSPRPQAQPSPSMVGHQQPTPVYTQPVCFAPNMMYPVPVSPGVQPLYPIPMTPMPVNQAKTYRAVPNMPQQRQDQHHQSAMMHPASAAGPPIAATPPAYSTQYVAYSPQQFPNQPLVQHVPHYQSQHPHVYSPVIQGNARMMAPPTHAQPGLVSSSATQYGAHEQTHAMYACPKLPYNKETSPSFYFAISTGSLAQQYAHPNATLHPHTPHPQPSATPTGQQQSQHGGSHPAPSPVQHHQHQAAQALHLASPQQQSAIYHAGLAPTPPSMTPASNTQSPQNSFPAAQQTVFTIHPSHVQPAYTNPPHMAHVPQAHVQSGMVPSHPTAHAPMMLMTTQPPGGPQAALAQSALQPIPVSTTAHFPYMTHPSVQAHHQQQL
row,Compound,Potency
1,O=C(NCCS(=O)(=O)N1CCN(c2ccccc2)CC1)C1CCCCC1,inactive
2,Cc1ccc(-c2cc(-c3ccco3)c(C#N)c(O)n2)cc1,inactive
3,O=c1cc(-c2ccccc2)[nH]n1-c1ccc([N+](=O)[O-])cc1,20 µM (active)
4,COc1ccccc1C(=O)CSc1ccccn1,inactive
5,COc1ccc(CCNC(=O)CCCn2c(=O)c3ccccc3n(Cc3cccc(Cl)c3)c2=O)cc1OC,39.8 µM (active)
6,COc1ccc(-c2nc3c(-c4ccc(Cl)cc4)cnn3cc2C)cc1F,inactive
7,CCOC(=O)c1sc(NC(=O)CCN2CCN(C)CC2)c(C(=O)OCC)c1C,inactive
8,O=C(CCNC(=O)c1ccc([N+](=O)[O-])cc1)Nc1nccs1,inactive
9,Cc1ccc2c(c1)[nH]c1c(N3CCN(Cc4ccccc4)CC3)ncnc12,11.2 µM (active)
10,OC(C#CCN1CCCC1)(c1ccccc1)c1cccnc1 (stereo not drawn),inactive
11,CC(C)OCCCNC(=O)CN1C(=O)c2cccc3cccc1c23,inactive
12,CCCOC(=O)c1ccc(Oc2c(C)n[nH]c2-c2ccc(OCC)cc2O)cc1,31.6 µM (active)
13,CCN(CC)S(=O)(=O)c1ccc(C(=O)N(c2ccc(C)cc2)C2C=CS(=O)(=O)C2)cc1 (stereo not drawn),inactive
14,CC(=O)N1CCc2c(sc3c2c(=O)n(-c2ccccc2Cl)c(=O)n3Cc2cccc(C)c2)C1,35.5 µM (active)
15,CCCCC(CC)CN1C(=O)/C(=C/c2c[nH]nc2-c2ccccc2)SC1=S (stereo not drawn),22.4 µM (active)
16,CC(C)(C)C(CN1CCCC1)OC(=O)c1ccccc1 (stereo not drawn),inactive
17,COC(=O)c1cc(=O)n(-c2ccc(F)cc2)/c(=N/c2ccc(F)cc2)s1,23.8 µM (active)

row,Compound,Potency
1,C=C1c2ccccc2N=C(S)N1Cc1ccc2c(c1)OCO2,inactive
2,CCN1CCCC1CNC(=O)c1ccc2c(c1)NC(=O)/C(=C\c1ccc(OC)c(OC)c1)S2 (stereo not drawn),31.6 µM (active)
3,Cc1cccc(-c2nnc(SCc3cc(=O)c4c(C)cc(C)cc4[nH]3)[nH]2)c1,39.8 µM (active)
4,O=C(COC(=O)CCSc1ccc(Cl)cc1)NCc1ccccc1,inactive
5,c1ccc(N2N=C(c3cccs3)CC2c2ccco2)cc1 (stereo not drawn),inactive
6,O=C(c1cnc2nc3ccccc3n2c1)c1cc(F)ccc1O,inactive
7,COc1cccc2c1C(=O)C=C(C)C2=O,inactive
8,Cc1cc(/C=C2/C(=N)N3C(c4ccccc4)=CSC3=NC2=O)c(C)n1-c1ccccc1,inactive
9,Oc1cnnc(Nc2ccc(Nc3ccccc3)cc2)n1,inactive
10,Cc1ccc(-c2cc(C#N)c(=O)n(Cc3c(Cl)cccc3Cl)c2)cc1,inactive
11,O=C(CN1C(=O)c2ccccc2C1=O)OCCOCCNC1=NS(=O)(=O)c2ccccc21,inactive
12,O=C(C[C@H]1C/C=C\C[C@@H](NC(=O)OCC2c3ccccc3-c3ccccc32)C(=O)O[C@@H](c2ccccc2)CNC1=O)N[C@H](CO)Cc1ccccc1,31.6 µM (active)
13,COC(=O)c1cc(-c2cc(OC)ccc2OC)nc2c1c(=O)n(C)c(=O)n2Cc1ccccc1,inactive
14,Cc1nc(Nc2cccc(Cl)c2)c2oc3ccccc3c2n1,inactive
15,CN(C)c1ccc(/C=N/NC(=O)c2ccc3[nH]cnc3c2)cc1,inactive
16,Clc1nc(N2CCOCC2)ncc1Br,inactive
